The structures appear in SMILES notation. Out of some 320,000 compounds screened, about 22,000 (6.9%) were called active. Not shown: some 27% with an inconclusive outcome. Shown is part of a subset that was picked to be rich in actives. Values without a mark were called inactive. Calls follow the shape of the dose curve; as a rule, active = well fitted inhibition curve with a large enough effect; inconclusive = small, poorly fitted or top-dose-only effect, or another doubt; inactive = no such curve, though single readings can be large or run the other way.

This is an account of results in PubChem BioAssay AID504834 (National Center for Advancing Translational Sciences (NCATS), 2011).
% is scaled to controls: 0 for no effect and ±100 for the full control effect; potency is read from the fitted curve at half-maximal effect.

The assay is described as follows: Primary qHTS for delayed death inhibitors of the malarial parasite plastid, 96 hour incubation. To be noted: P. falciparum luciferase reporter growth; series mostly up to 28.7 µM; activity change, negative = inhibition: at the top concentration. In short, it runs like this:
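Erythrocytes infected with luciferase-expressing P. falciparum were dispensed at 2% hematocrit and 0.05% parasitemia (final), then incubated with compounds 96 hours at 37 C in 5% CO2. Luminescence after detection reagent addition reported growth.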
In the case of `O=C(Nc1ccc(CN2CCOCC2)cc1)c1cc(Cl)ccc1Cl`, the “activity change, negative = inhibition” value was 64.2%.
On to `COC(=O)c1ccc(COC(=O)CNC(=O)c2cccc(OC)c2)o1`, for which the Potency result is “inactive”.
Take `O=C(c1ccco1)N1CCN(C(=O)c2ccc(COc3ccc(F)cc3)o2)CC1`: the “activity change, negative = inhibition” value was -1.91%.
Same read-out and setting: under `C[C@H](NC(=O)[C@@H]1Cc2ccccc2CN1C(=O)OC(C)(C)C)C(=O)NC1CCCC1` stands -19.6%; under `O=C1c2cccc3cccc(c23)C(=O)N1c1cccc(O)c1`, 8.72%.
As to `CCN(C(=O)COc1ccc(C(=O)c2ccccc2)cc1)c1ccccc1`, the Potency is 11.7 µM (active).
In the case of `CCC(C)N(C(=O)COC(=O)c1nc(Cl)ccc1Cl)C1CCS(=O)(=O)C1` (configuration not stated), the “activity change, negative = inhibition” value was 8.59%.
Still for that read-out and setting: with `COc1ccccc1-c1cnn2c(N3CCOCC3)cc(C)nc12` the figure was 136%; with `CC(OC(=O)/C=C/c1ccccc1)C(=O)NC1CCCCC1C` (configuration not stated), -13.5%.
On to `c1ccc(-c2oc3ncnc(N4CCOCC4)c3c2-c2ccccc2)cc1`, for which the “activity change, negative = inhibition” value is -6.25%.
On the same count and under the same terms, with `CCC(=O)c1ccc(OCC(=O)Nc2ccc(N3CCCCC3)cc2)cc1` the figure was -24.7%; with `COc1ccc(OCC(=O)Nc2ccc(N3CCC(C)CC3)cc2)cc1`, 15.5%.
For the compound `CCOC(=O)[C@H]1[C@H]2COc3cc(OC)ccc3[C@@H]2N2C(=O)N(c3ccc(Br)cc3)C(=O)[C@@]12C`, the Potency is 11.7 µM (active).
Same read-out and setting: under `O=C(NCc1ccco1)c1ccc(CS(=O)(=O)Cc2ccc(F)cc2)o1` stands 8.28 µM (active).
As for `CCc1cccc(NC(=O)CCC(=O)O)c1`, the “activity change, negative = inhibition” value was 33.6%.
For the compound `COc1ccc(CNc2cc(C)cc(C)c2)cc1OC`, the “activity change, negative = inhibition” value is 333%.
Same read-out and setting: with `CC(=O)Nc1cccc(C(=O)OCC(=O)Nc2nnc(-c3ccccc3)o2)c1` the figure was -0.187%.
For `CC(C)C[C@H](NC(=O)[C@@H]1O[C@H]1C(=O)O)C(=O)NCCCCN=C(N)N`, the Potency is 3.29 µM (active).
Regarding `COc1ccccc1N1CCC(N2CCN(CC(C)(C)C)C(CCO)C2)CC1` (configuration not stated), the Potency was 0.465 µM (active).
Same read-out and setting: under `CC(=O)Nc1ccc(OCC(O)CN2CCN(c3ccccc3Cl)CC2)cc1` (configuration not stated) stands 3.7 µM (active).
Take `N#Cc1c(-c2ccc(F)cc2)nc(-c2ccccc2)[nH]c1=O`: the “activity change, negative = inhibition” value is 6.5%.
For the compound `Nc1ccc(Nc2ccccc2)cc1`, the Potency is 9.28 µM (active).
For the compound `CCCCn1c(N)c(N(CCC(C)C)C(=O)CC2OC(=O)c3ccccc32)c(=O)[nH]c1=O` (configuration not stated), the Potency was 4.65 µM (active).
Regarding `CN(CC(=O)NCc1ccc(Cl)cc1)S(=O)(=O)c1cccs1`, the “activity change, negative = inhibition” value was 22.6%.
For the compound `CC1CCCCC1NC(=O)COC(=O)Cc1ccc(Cl)cc1` (configuration not stated), the “activity change, negative = inhibition” value is 7.06%.
As to `CC1=NN(C(=O)CCc2ccccc2O)C(O)(C(F)(F)F)C1` (configuration not stated), the “activity change, negative = inhibition” value is -3.05%.
The same measure, in the same setting: under `Cn1ncc2c(N3CCCCC3)nc(NCCCO)nc21` stands 60.5%; under `CCCCN(C(=O)C1=NN(c2cc(C)ccc2C)C(=O)CC1)c1c(N)n(CCC)c(=O)[nH]c1=O`, -27.3%; under `Cc1nn(-c2ccccc2)c(C)c1NC(=O)COc1ccc(Cl)cc1Cl`, 8.25%.
On the same count and under the same terms, under `O=C(NCCCn1ccnc1)C1CCCN(S(=O)(=O)c2cc(Cl)ccc2Cl)C1` (configuration not stated) stands 27.1%.
On the same count and under the same terms, with `COc1ccc(C2=NN(C(=O)CCC(=O)O)C(c3cccs3)C2)cc1OC` (configuration not stated) the figure was 23.4%.
In the case of `C=CCn1c(SCC(=O)c2ccc(Br)cc2)nnc1C(C)NC(=O)Cc1ccc(OC)cc1` (configuration not stated), the “activity change, negative = inhibition” value was -12.8%.
On the same count and under the same terms, with `O=C1CC[C@H](O)CCN1[C@H](CSc1ccc(Br)cc1)Cc1ccccc1` the figure was 1.74%.
In the case of `CC(NC(=O)CSc1nc2c(cc1C#N)CN(C)CC2)c1ccccc1` (configuration not stated), the “activity change, negative = inhibition” value was 58.3%.
Take `COc1ccc(/C=C/C(=O)c2cc(Br)ccc(=O)c2O)cc1`: the Potency is 10.4 µM (active).
Regarding `CCc1ccc(OCC(=O)N(Cc2ccccc2)C2CCS(=O)(=O)C2)cc1` (configuration not stated), the “activity change, negative = inhibition” value is -19.5%.
On the same count and under the same terms, with `COc1ccc(Cn2c(=S)[nH]c3cc(C(=O)NCCCN4CCOCC4)ccc3c2=O)cc1` the figure was 12.8%; with `COCCCNC(=O)Cc1ccc(-n2c(C)nc3cccnc32)cc1`, 58.7%.
`O=C(COC(=O)c1ncc(Cl)c(Cl)c1Cl)NNC(=O)c1ccccc1`: the “activity change, negative = inhibition” value was -2.5%.
The same measure, in the same setting: under `Cc1ccc2[nH]c(=O)c(-c3nc4c(C)cccn4c3NCc3ccco3)cc2c1` stands 10.9% [at 5.75 µM].
On the same count and under the same terms, with `Cn1c(=O)c2ccccc2n(CC(=O)Nc2ccc3c(c2)OCCO3)c1=O` the figure was 1.42%.
`O=C(Nc1ccc(S(=O)(=O)Nc2nccs2)cc1)c1cccc(S(=O)(=O)N2CCOCC2)c1`: the Potency is 11.7 µM (active).
With `CCOC(=O)c1csc(NC(=O)c2ccc(S(=O)(=O)N3CCCC3)cc2)n1`, the “activity change, negative = inhibition” value was 5.07%.
On the same count and under the same terms, under `COc1cccc(/C=C2\Sc3ccc(C(=O)NCC4CCCO4)cc3N(C)C2=O)c1` (configuration not stated) stands 11.3%; under `CCNC(=O)c1cnn(-c2ccccc2)c1-c1ccccc1`, -20%; under `COc1cccc(C(=O)NCCS(=O)(=O)NCC2CCCO2)c1` (configuration not stated), -1.14%.
On the same count and under the same terms, under `CC1(C)CC(=O)C(CC(=O)N2CCC(Cc3ccccc3)CC2)C(=O)C1` stands 7.2%.
Consider `CCOc1cc(/C=C(/C#N)c2ccc(Cl)cc2)cc(Cl)c1OCC(=O)O`, for which the Potency is 13.1 µM (active).
On to `CC1(NC(=O)CCS(=O)(=O)c2ccc(Cl)cc2)CCS(=O)(=O)C1` (configuration not stated), for which the “activity change, negative = inhibition” value was -29.7%.
For `CCOc1ccc(OCC(=O)Nc2c3c(nn2C(C)(C)C)CS(=O)(=O)C3)cc1`, the “activity change, negative = inhibition” value is 8.15%.
As for `CCOc1ccccc1N1C(=O)CC(Sc2nccc(C)n2)C1=O` (configuration not stated), the “activity change, negative = inhibition” value is -19.9%.
For `Cc1c(NC(=O)c2cc(-c3ccc(Br)cc3)on2)c(=O)n(-c2ccccc2)n1C`, the “activity change, negative = inhibition” value is 23.4%.
